Screening data deposited in PubChem by National Center for Advancing Translational Sciences (NCATS).
Sampled rows, rich in hits. Any-hit rate of the full collection: about 5.9%.
S2 tox – Viability Counterscreen for Primary qHTS for Inhibitors of ATXN expression | Potency, µM (top dose mostly 56.7 µM), usual class: cytotoxic | S2 cells (HEK-293 line with an ATXN2-luciferase reporter) viability, CellTiter-Fluor protease fluorescence, 24 h | 0.49% of 400,000 active; also: nearly all actives have a fitted effect of over 40% in size
TGFb SMAD3 inh – qHTS for Inhibitors of TGF-b. HepG2 CAGA-GFP TGF-b/SMAD3 reporter, GFP fluorescence, 18 h; TGF-beta stimulated, 500 pg/mL final. Potency, µM (titrated, usually from 46.1 µM), for the others: at the highest dose activity, negative = inhibition, most hits filed as inhibitors. 1.2% of 410,000 active. AID 588855, 2011; also: % is scaled to controls: 0 for no effect and ±100 for the full control effect; nearly all actives have a fitted effect of over 65% in size
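HEPG2 CAGA-GFP, 1000 cells/well; 2 h settle, 37 C; cpd via pin tool; TGF-b 500 pg/mL final; 18 h, 37 C; GFP imaging ex488/em500-530; %Activity normalised to -TGF-b and +DMSO controls; CRC fit, curve class.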
KB-V1 MDR tox – qHTS assay for MDR1-selective chemotherapeutics: Primary screen using the drug-selected MDR subline cells KB-V1; AID 1347076, 2019; Potency, µM (doses to about 46.1 µM), hits mostly cytotoxic; KB-V1 MDR cells viability, CellTiter-Glo, 72 h; 3.4% of 400,000 active; also: % is scaled to controls: 0 for no effect and ±100 for the full control effect; nearly all actives have a fitted effect of over 60% in size
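Readout: CellTiter-Glo luminescence, 10 min after addition. Cells: KB-V1 MDR subline, 72 h at 37 degrees C with compound. Analysis: corrected, normalized data fitted to concentration-effect curves.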
ATXN2 expr inh – Primary qHTS for Inhibitors of ATXN expression; HEK-293 ATXN2-luciferase reporter, luminescence, 24 h; Potency, µM (top dose mostly 57 µM), without a hit: at the top dose activity change, negative = inhibition, most hits filed as inhibitors; 0.72% of 360,000 active; AID 1745845, 2022; also: % is scaled to controls: 0 for no effect and ±100 for the full control effect; nearly all actives have a fitted effect of over 55% in size
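ATXN2-luciferase reporter cells (luciferase flanked by upstream and downstream ATXN2 gene portions) were treated 24 h at 37 °C with compounds at up to 57 uM. SteadyGlo luminescence gave expression; GF-AFC fluorescence gave viability.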
HepG2 tox – qHTS for Inhibitors of TGF-b: Cytotox Counterscreen | HepG2 CAGA-GFP viability, ATP luminescence, 18 h | Potency, µM (titrated, usually from 46.1 µM), for the others: at the highest dose activity change, negative = cytotoxicity, hits mostly cytotoxic | 0.76% of 410,000 active
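CellTiter-Glo luminescence gave cytotoxicity after 18 hours at 37 degrees C. The cells were HepG2 CAGA-GFP in 1% FBS DMEM, stimulated with 500 pg/mL TGF-beta after compound addition. %Activity was normalised to no-cell wells (complete cell-killing) and DMSO (no toxicity), and curves were fitted and classified.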
KB-3-1 tox – qHTS assay for MDR1-selective chemotherapeutics: Primary screen using the parental adenocarcinoma cell KB-3-1. Potency, µM (titrated, usually from 46.1 µM), hits mostly cytotoxic. 1.4% of 400,000 active. KB-3-1 viability, CellTiter-Glo ATP luminescence, 72 h; also: % is scaled to controls: 0 for no effect and ±100 for the full control effect; nearly all actives have a fitted effect of over 60% in size
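Cytotoxicity in the drug-sensitive parental line KB-3-1 was scored as loss of CellTiter-Glo luminescence following 72 h incubation with compound. Values come from curve fitting of normalized concentration-response data.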
Active calls of the source: *. Calls follow the shape of the dose curve; as a rule, active = well fitted curve in the direction sought with a large enough effect; inconclusive = small, poorly fitted or top-dose-only effect, or another doubt; inactive = no such curve, though single readings can be large; an effect the other way counts as inactive or inconclusive. Potency is read from the fitted curve at half-maximal effect.

Results for CCCCNC(=O)c1nn(-c2ccc(C)cc2)c(=O)n(C)c1=O ?
S2 tox: inactive; TGFb SMAD3 inh: 19%; KB-V1 MDR tox: inactive; ATXN2 expr inh: -8%; HepG2 tox: 7%; KB-3-1 tox: inactive

How did CCC(=O)NC(c1ccc(C)cc1)c1cc([N+](=O)[O-])c2cccnc2c1O (stereo not given) do in these assays?
S2 tox: inactive; TGFb SMAD3 inh: inconclusive; KB-V1 MDR tox: inactive; ATXN2 expr inh: inconclusive; HepG2 tox: -9%; KB-3-1 tox: inconclusive

Results for COc1cc(OC)c(OC)cc1/C=C1\CC(C)C/C(=C\c2cc(OC)c(OC)cc2OC)C1=O (stereo not given) ?
S2 tox: inconclusive; TGFb SMAD3 inh: inconclusive; KB-V1 MDR tox: inactive; ATXN2 expr inh: 13µM*; HepG2 tox: 11µM*; KB-3-1 tox: inconclusive

How did O=C(COc1ccc(Cl)cc1)Nc1sc2c(c1C(=O)Nc1cccc(Cl)c1)CCCC2 do in these assays?
TGFb SMAD3 inh: -1%; HepG2 tox: -1%

Results for O=C(CCSc1ccc(Cl)cc1)c1ccco1 ?
S2 tox: inconclusive; TGFb SMAD3 inh: 11µM*; KB-V1 MDR tox: inconclusive; HepG2 tox: -87%; KB-3-1 tox: inactive

What do the screens show for `CCc1cc2c(=O)n(Cc3ccco3)c(SCC(=O)NCC3CCCO3)nc2s1` (stereo not given)?
S2 tox: inactive; TGFb SMAD3 inh: -10%; KB-V1 MDR tox: 2.6µM*; ATXN2 expr inh: -21%; HepG2 tox: -19%; KB-3-1 tox: inconclusive

Results for Cc1ccc(-c2cc(-c3ccccc3C)[nH]n2)c(O)c1 ?
S2 tox: inactive; TGFb SMAD3 inh: inconclusive; KB-V1 MDR tox: 13µM*; ATXN2 expr inh: 49%; HepG2 tox: -50%; KB-3-1 tox: 21µM*

What do the screens show for `CN(C(=O)CSc1nc(C2CC2)n(-c2ccccc2)n1)C1CCS(=O)(=O)C1` (stereo not given)?
S2 tox: inactive; TGFb SMAD3 inh: -3%; KB-V1 MDR tox: inactive; ATXN2 expr inh: 1%; HepG2 tox: 16%; KB-3-1 tox: inactive

How did COCc1cc(C)nc2c1C(=O)NC(c1ccc(Br)cc1)N2Cc1ccccc1 (stereo not given) do in these assays?
S2 tox: inactive; TGFb SMAD3 inh: 2%; KB-V1 MDR tox: inactive; ATXN2 expr inh: 13%; HepG2 tox: -2%; KB-3-1 tox: inactive

Results for CCc1ccc(OCC(=O)NC(=S)Nc2ccc(C(=O)O)cc2)cc1 ?
S2 tox: inactive; TGFb SMAD3 inh: -10%; KB-V1 MDR tox: inactive; ATXN2 expr inh: 6%; HepG2 tox: -1%; KB-3-1 tox: inactive

Results for CCOc1ccccc1NC(=O)c1cnccn1 ?
S2 tox: inconclusive; TGFb SMAD3 inh: 2%; KB-V1 MDR tox: inactive; ATXN2 expr inh: -34%; HepG2 tox: -72%; KB-3-1 tox: inactive

How did Cn1cccc1/C=C1\SC(=Nc2cccc(O)c2)NC1=O do in these assays?
S2 tox: 16µM*; TGFb SMAD3 inh: inconclusive; KB-V1 MDR tox: inactive; HepG2 tox: -12%; KB-3-1 tox: inconclusive

How did CN(Cc1ccccc1)C(=O)Cn1nnc(-c2ccccc2)c1COc1ccc2ccccc2c1 do in these assays?
S2 tox: inactive; TGFb SMAD3 inh: -15%; KB-V1 MDR tox: inactive; ATXN2 expr inh: -16%; HepG2 tox: -36%; KB-3-1 tox: inconclusive

How did N=c1n(CCN2CCCCC2)c2ccccc2n1CC(=O)c1ccc(Cl)c(Cl)c1 do in these assays?
S2 tox: inactive; TGFb SMAD3 inh: inconclusive; KB-V1 MDR tox: inconclusive; ATXN2 expr inh: inconclusive; HepG2 tox: -187%; KB-3-1 tox: inconclusive

How did c1ccc2c(c1)OCC(c1csc3ncnc(N4CCCC4)c13)O2 (stereo not given) do in these assays?
S2 tox: inactive; TGFb SMAD3 inh: inconclusive; KB-V1 MDR tox: 13µM*; ATXN2 expr inh: -5%; HepG2 tox: -12%; KB-3-1 tox: inconclusive

Results for C=CCSc1nnc(C2CCCN(Cc3ccccc3O)C2)n1C (stereo not given) ?
S2 tox: inactive

How did COc1ccc(-c2c[n+]3c(n2-c2ccccc2)SCC3)cc1OC do in these assays?
S2 tox: inactive; TGFb SMAD3 inh: -4%; KB-V1 MDR tox: inactive; ATXN2 expr inh: -16%; HepG2 tox: 1%; KB-3-1 tox: inactive

What do the screens show for `Oc1cc(-c2ccncc2)cc2cccnc12`?
S2 tox: inactive; TGFb SMAD3 inh: inconclusive; KB-V1 MDR tox: inconclusive; ATXN2 expr inh: 3.5µM*; HepG2 tox: 11µM*; KB-3-1 tox: 10µM*

How did COc1cccc(N=Nc2c(N)[nH][nH]c2=O)c1 do in these assays?
S2 tox: inactive; TGFb SMAD3 inh: -3%; KB-V1 MDR tox: 18µM*; ATXN2 expr inh: -24%; HepG2 tox: -29%; KB-3-1 tox: inactive

How did CCOc1cc(/C=N/Nc2nc(-c3cccc(S(=O)(=O)N4CCCC4)c3)cs2)ccc1O do in these assays?
TGFb SMAD3 inh: inconclusive; KB-V1 MDR tox: 13µM*; ATXN2 expr inh: inconclusive; HepG2 tox: -2%; KB-3-1 tox: inactive

What do the screens show for `COc1ccc(NC(=O)c2ccc(CN3CCc4ccccc4C3)cc2)cc1OC`?
S2 tox: inactive; TGFb SMAD3 inh: inconclusive; KB-V1 MDR tox: 8.2µM*; ATXN2 expr inh: 0%; HepG2 tox: -23%; KB-3-1 tox: inconclusive

How did CSc1nsc(SC)c1NC(=O)OCCc1ccccn1 do in these assays?
S2 tox: inactive; TGFb SMAD3 inh: 9%; KB-V1 MDR tox: inactive; ATXN2 expr inh: -2%; HepG2 tox: -1%; KB-3-1 tox: inactive

How did O=C1C=C(c2c(O)ccc3ccccc23)c2ccccc2C1=O do in these assays?
TGFb SMAD3 inh: 2.8µM*; KB-V1 MDR tox: inactive; ATXN2 expr inh: 16µM*; HepG2 tox: 13µM*; KB-3-1 tox: inconclusive

How did COc1ccc(CC(=O)Nc2cccc(-c3nnc(-c4ccco4)o3)c2)cc1 do in these assays?
S2 tox: inconclusive; TGFb SMAD3 inh: 27%; KB-V1 MDR tox: inconclusive; ATXN2 expr inh: -2%; HepG2 tox: -18%; KB-3-1 tox: inactive

How did CC1CC=CC2C1C(=O)N(Cc1ccccc1)C2c1ccc(F)c(-c2ccc(N(C)C)cc2)c1 (stereo not given) do in these assays?
TGFb SMAD3 inh: -5%; HepG2 tox: -3%
